The values that follow come from PubChem BioAssay (NCATS).

Results filed as inconclusive are left out. Calls of active or inactive are those of the source. The call rests on the fitted dose curve; in most records, active means well fitted cell-killing curve with a large enough effect; inconclusive means small, poorly fitted or top-dose-only effect, or effect the other way; inactive means no such curve, though single readings can be large or run the other way.
Potency means the concentration at half of the fitted maximal effect.

The test in a line: Quantitative High-Throughput drug screen in 47 multiple myeloma cell lines against the NCATS MIPE library collection: MM1S_ATCC cell viability assay (AID 1918980). Further: nearly all actives have a fitted effect of over 45% in size. The note with it: MM1S myeloma viability, CellTiter-Glo ATP luminescence, 48 h; series mostly up to 45.8 µM. The method, boiled down:
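MIPE 4.0 approved/investigational drugs; 500 cells/well; 48 h 37 °C humidified 5% CO2; CTG luminescence readout; DMSO = 100%, media = 0% viability.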
Background: In ATP-based viability assays light output follows the ATP content of the culture.
Consider `Cc1cccc(C)c1OCC(=O)N[C@@H](Cc1ccccc1)[C@@H](O)C[C@H](Cc1ccccc1)NC(=O)[C@H](C(C)C)N1CCCNC1=O`, for which the Potency was 20.9 µM (active).
As to `COc1ccc2cc([C@H](C)C(=O)O)ccc2c1`, the Potency entry is “inactive”.
In the case of `CC(=O)NC[C@H]1CN(c2ccc(N3CCOCC3)c(F)c2)C(=O)O1` it was 8.33 µM (active); in that of `CS(=O)(=O)OCCCCOS(C)(=O)=O`, “inactive”.
`CN(c1nccc(=O)[nH]1)C1CCN(c2nc3ccccc3n2Cc2ccc(F)cc2)CC1`: the Potency is 11.8 µM (active).
As for `CC(C)C[C@H](NC(=O)[C@H](Cc1ccccc1)NC(=O)c1cnccn1)B(O)O`, the Potency was 0.0066 µM (active).
For the compound `O=C(NCCO[N+](=O)[O-])c1cccnc1`, the Potency is 4.69 µM (active).
For `N[C@@H](Cc1cc(I)c(Oc2cc(I)c(O)c(I)c2)c(I)c1)C(=O)O`, the Potency entry is “inactive”.
Consider `Cc1cccc(CN2CCN(C(c3ccccc3)c3ccc(Cl)cc3)CC2)c1` (stereo not given), for which the Potency is 20.9 µM (active).
For the compound `CN(C)C(=O)[C@H](O)[C@H](Cc1ccccc1)NC(=O)c1cc2cc(Cl)ccc2[nH]1`, the Potency was 18.7 µM (active).
